# The source made the active and inactive calls.
# What was measured:
# [1] = optical density shifts of acrAB sulA E. coli – strain DRC41, OD650, 48 h, E. coli filamentation inducer project, primary screen (AID 1152); details: higher = more signal, called active from +8 up or from −8 down;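 further: E. coli MC1000 strain DRC41 lacking acrAB efflux pump and sulA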
# [2] = probe aLefty1 binding on compound microarray – biochemical, small-molecule microarray, 635/667 nm fluorescence, primary screen (AID 1153); details: higher = more signal;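 further: score merges spot fluorescence with signal-to-noise ratio from the scanned slide images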
# [3] = plasmodial surface anion channel blockers, osmotic lysis – cell-based, P. falciparum Indochina, OD700, 1 h, primary screen (AID 1154); details: P. falciparum Indochina infected RBC osmotic lysis, higher = more signal, called active from +8 up or from −8 down
# [4] = plasmodial surface anion channel blockers, osmotic lysis – cell-based, P. falciparum Indochina, OD700, 2 h, primary screen (AID 1155);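 further: lysis reports solute entry through the parasite surface anion channel PSAC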; details: P. falciparum Indochina infected erythrocytes, higher = more signal, called active from +8 up or from −8 down
# [5] = changes in parasitized red cell lysis, either direction – P. falciparum Indochina, OD700, 3 h, PSAC antagonist project, primary screen (AID 1156); details: P. falciparum-infected erythrocytes, osmotic lysis, higher = more signal, called active from +8 up or from −8 down
# [6] = plasmodial surface anion channel blockers, osmotic lysis – cell-based, P. falciparum Indochina, OD700, 18 h, primary screen (AID 1157); details: P. falciparum Indochina infected erythrocytes, osmotic lysis OD700, 18 h; higher = more signal, called active from +8 up or from −8 down
# [7] = S6 kinase pathway phospho-S6 level changes – cell-based, A549, cytoblot, luminescence, serum-stimulated, primary screen (AID 1158); details: 5 h, higher = more signal;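 further: serum-stimulated A549 lung adenocarcinoma cells; signal is phosphorylated S6 detected by cytoblot immunostaining with HRP secondary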
# [8] = biological target: NADPH oxidase 2 (Homo sapiens) (UniProt P04839); test: compounds shifting NOX2 Amplex Red fluorescence – cell-based, HEK293-NOX2, PMA-stimulated, NOX inhibitor project, primary screen (AID 1159); details: 45 min, higher = more signal, called active from +8 up or from −8 down; further: test concentration not given here
# [9] = biological target: NADPH oxidase 4 (Homo sapiens) (UniProt Q9NPH5); test: compounds shifting NOX4 Amplex Red fluorescence – cell-based, HEK293-NOX4, tetracycline-induced, NOX inhibitor project, primary screen (AID 1160); details: HEK293-NOX4, Amplex Red H2O2 fluorescence, 45 min; higher = more signal, called active from +8 up or from −8 down
# [10] = biological target: NADPH oxidase 5 (Homo sapiens) (UniProt Q96PH1); test: compounds shifting NOX5 Amplex Red fluorescence – cell-based, HEK293-NOX5, NOX inhibitor project, primary screen (AID 1161); details: HEK293-NOX5, ionomycin, 45 min, higher = more signal
# [11] = compound effects on lung adenocarcinoma cell viability – A549, calcein-AM fluorescence, 48 h, basal, profiling panel (AID 1162); details: higher = more signal; further: test concentration not given here
# [12] = compound effects on differentiated 3T3-L1 adipocyte viability – cell-based, 3T3-L1 adipocytes, calcein-AM fluorescence, 48 h, basal, profiling panel (AID 1163); details: 3T3-L1 adipocytes viability, higher = more signal; further: test concentration not given here
# [13] = compound effects on hepatocellular carcinoma cell viability – HepG2, calcein-AM fluorescence, 48 h, basal, profiling panel (AID 1164); details: higher = more signal; further: test concentration not given here
# [14] = compound effects on multiple myeloma cell viability – MM1S, calcein-AM fluorescence, 48 h, basal, profiling panel (AID 1165); details: higher = more signal;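 further: viability of MM1S multiple myeloma cells under basal unstimulated conditions; test concentration not given here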
# [15] = calcein-AM signal in unstimulated myeloma cells – cell-based, calcein-AM fluorescence, 48 h, PK04 Diversity Set, profiling panel (AID 1166); details: RPMI8226 myeloma viability, higher = more signal;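 further: cells grown under basal conditions without added stimulus; test concentration not given here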
# [16] = JC-1 mitochondrial signal, unstimulated HepG2 cells – cell-based, JC-1 fluorescence, 24 h, 100 nL compound, profiling panel (AID 1167); details: HepG2 mitochondrial potential, higher = more signal; further: test concentration not given here
# [17] = JC-1 mitochondrial signal, unstimulated adipocytes – cell-based, JC-1 fluorescence, 3T3-L1 adipocytes, 24 h, 100 nL compound, profiling panel (AID 1168); details: JC-1 mitochondrial fluorescence, higher = more signal, called active from +8 up or from −8 down; further: test concentration not given here
# [18] = JC-1 mitochondrial signal, unstimulated myeloma cells – cell-based, JC-1 fluorescence, RPMI8226, 24 h, 100 nL compound, profiling panel (AID 1169); details: JC-1 mitochondrial potential fluorescence, higher = more signal; further: test concentration not given here
# [19] = JC-1 mitochondrial signal, unstimulated MM1S myeloma – cell-based, JC-1 fluorescence, 24 h, 100 nL compound, profiling panel (AID 1170); details: MM1S mitochondrial potential, higher = more signal; further: test concentration not given here
# [20] = resazurin metabolic signal in A549 cells – cell-based, resazurin fluorescence, 24 h, PK04 Diversity Set, profiling panel (AID 1171); details: A549 viability, higher = more signal, called active from +8 up or from −8 down; further: test concentration not given here
# Sequence of NADPH oxidase 2 (Homo sapiens) (P04839 whole entry, looked up): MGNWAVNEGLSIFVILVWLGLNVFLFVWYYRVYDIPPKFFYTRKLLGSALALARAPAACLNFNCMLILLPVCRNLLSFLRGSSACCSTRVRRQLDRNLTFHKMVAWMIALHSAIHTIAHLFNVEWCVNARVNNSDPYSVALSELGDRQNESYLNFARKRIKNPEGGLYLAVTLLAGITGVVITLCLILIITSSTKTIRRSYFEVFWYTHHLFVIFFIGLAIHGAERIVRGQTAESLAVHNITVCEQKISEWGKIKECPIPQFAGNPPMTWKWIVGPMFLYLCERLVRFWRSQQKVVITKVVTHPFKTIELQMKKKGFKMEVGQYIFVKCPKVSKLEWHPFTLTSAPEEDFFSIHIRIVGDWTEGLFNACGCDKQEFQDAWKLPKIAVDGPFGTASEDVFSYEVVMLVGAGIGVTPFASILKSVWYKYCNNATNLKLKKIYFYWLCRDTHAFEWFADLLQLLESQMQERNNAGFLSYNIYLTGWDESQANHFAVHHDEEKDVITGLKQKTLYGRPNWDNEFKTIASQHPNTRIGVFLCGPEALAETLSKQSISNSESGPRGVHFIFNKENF
# Sequence of NADPH oxidase 4 (Homo sapiens) (Q9NPH5 whole entry, looked up): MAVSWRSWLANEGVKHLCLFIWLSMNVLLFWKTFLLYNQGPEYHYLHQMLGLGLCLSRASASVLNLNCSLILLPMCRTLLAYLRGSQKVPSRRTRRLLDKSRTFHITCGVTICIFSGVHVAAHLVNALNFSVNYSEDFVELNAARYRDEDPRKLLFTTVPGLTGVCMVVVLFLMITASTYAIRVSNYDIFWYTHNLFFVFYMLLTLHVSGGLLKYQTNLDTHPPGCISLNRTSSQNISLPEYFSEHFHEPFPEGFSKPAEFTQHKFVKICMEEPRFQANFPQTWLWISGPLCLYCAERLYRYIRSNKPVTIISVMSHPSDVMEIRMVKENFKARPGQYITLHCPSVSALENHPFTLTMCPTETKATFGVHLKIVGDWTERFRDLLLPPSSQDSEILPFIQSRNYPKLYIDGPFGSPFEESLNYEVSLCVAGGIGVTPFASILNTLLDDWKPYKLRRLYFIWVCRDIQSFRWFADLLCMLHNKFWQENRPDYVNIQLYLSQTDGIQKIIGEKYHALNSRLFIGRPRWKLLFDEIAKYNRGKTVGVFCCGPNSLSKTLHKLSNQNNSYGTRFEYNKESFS
# Sequence of NADPH oxidase 5 (Homo sapiens) (Q96PH1 whole entry, looked up): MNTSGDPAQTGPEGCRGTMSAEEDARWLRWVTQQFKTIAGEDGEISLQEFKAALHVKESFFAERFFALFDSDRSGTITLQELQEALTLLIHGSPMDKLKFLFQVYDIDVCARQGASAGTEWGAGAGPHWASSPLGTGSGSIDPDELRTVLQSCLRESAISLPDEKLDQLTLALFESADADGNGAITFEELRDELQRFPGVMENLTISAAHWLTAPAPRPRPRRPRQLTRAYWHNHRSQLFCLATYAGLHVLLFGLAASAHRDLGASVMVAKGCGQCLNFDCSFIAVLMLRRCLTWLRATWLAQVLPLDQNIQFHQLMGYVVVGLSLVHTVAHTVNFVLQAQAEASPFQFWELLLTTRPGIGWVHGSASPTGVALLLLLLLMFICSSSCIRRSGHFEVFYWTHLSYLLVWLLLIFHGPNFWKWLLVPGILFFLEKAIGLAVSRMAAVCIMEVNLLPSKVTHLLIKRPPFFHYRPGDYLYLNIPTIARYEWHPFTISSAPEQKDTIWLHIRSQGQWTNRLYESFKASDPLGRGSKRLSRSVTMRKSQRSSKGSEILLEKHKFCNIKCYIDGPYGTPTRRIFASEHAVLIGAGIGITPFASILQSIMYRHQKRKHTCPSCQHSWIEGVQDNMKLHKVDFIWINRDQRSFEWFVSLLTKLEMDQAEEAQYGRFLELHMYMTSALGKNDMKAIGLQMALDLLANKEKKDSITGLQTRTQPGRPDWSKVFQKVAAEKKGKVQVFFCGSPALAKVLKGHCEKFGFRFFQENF
SMILES,z-score [1],composite z-score [2],z-score [3],z-score [4],z-score [5],z-score [6],z-score [7],z-score [8],z-score [9],z-score [10],z-score [11],z-score [12],z-score [13],z-score [14],z-score [15],z-score [16],z-score [17],z-score [18],z-score [19],z-score [20]
CC(C)C(=C=CC[C@H](O)c1cccc(OCCO)c1)CCO,1.09 (inactive),-0.116,1.77 (inactive),-1.04 (inactive),-1.42 (inactive),-1.95 (inactive),0.28,-0.24 (inactive),0.17 (inactive),-1.29,0.211,0.786,0.401,0.214,0.292,0.434,-0.599 (inactive),0.6,-0.373,1.21 (inactive)
CCOC(=O)C1=C[C@@H](c2ccccc2)N(S(=O)(=O)c2ccc(C)cc2)[C@H]1c1ccccc1,-0.388 (inactive),0.119,13.8 (active),2.21 (inactive),-0.657 (inactive),0.708 (inactive),-0.8,-0.395 (inactive),-0.395 (inactive),0.565,-0.834,-0.926,-0.813,-1.14,-1.16,1.62,-2.52 (inactive),-0.368,-0.0131,0.537 (inactive)
COCCOC(=O)N1C(=O)[C@@]2(c3cc(C#CCNC(N)=O)ccc31)[C@H](c1ccc(O)cc1)N1[C@H](c3ccccc3)[C@H](c3ccccc3)OC(=O)[C@H]1[C@@H]2C(=O)N1CCN(c2ncccn2)CC1,-0.279 (inactive),-0.191,2.78 (inactive),1.32 (inactive),0.528 (inactive),0.973 (inactive),-0.43,1.23 (inactive),-0.121 (inactive),1.13,-0.652,-0.901,0.527,-0.0396,-1.05,-2.34,0.703 (inactive),-0.322,-1.14,-0.163 (inactive)
NC(=O)[C@@H]1[C@H]2C(=O)O[C@H](c3ccccc3)[C@H](c3ccccc3)N2[C@H](c2ccc(OCCO)cc2)[C@@]12C(=O)Nc1ccc(C#CCCO)cc12,0.498 (inactive),0.0253,22.5 (active),4.8 (inactive),2.59 (inactive),0.908 (inactive),0.229,1.5 (inactive),1.15 (inactive),0.92,-0.0173,-0.387,1.17,-0.929,0.698,-0.704,-0.391 (inactive),-0.323,-0.939,-0.65 (inactive)
CC(=O)N1CC(C(O)C2C=CC3C(=O)NC(=O)C3N2Nc2ccc(Cl)cc2Cl)c2ccccc21 (stereo not given),-1.14 (inactive),0.176,3.47 (inactive),1.36 (inactive),-0.0499 (inactive),1.17 (inactive),-0.746,-0.849 (inactive),-4.86 (inactive),-2.57,1.08,-0.753,0.46,-0.452,0.0876,-1.29,-0.229 (inactive),-0.212,0.644,-0.554 (inactive)
CCCCC(=O)N(CCN1CCOCC1)[C@@H]1CC(C(=O)NCCO)=C[C@H](Oc2c(I)cc(CO)cc2OC)[C@H]1O,1.4 (inactive),-0.235,3.89 (inactive),0.756 (inactive),0.098 (inactive),0.133 (inactive),-0.0612,-0.381 (inactive),0.577 (inactive),0.613,1.5,-1.07,0.569,0.135,-0.157,-0.959,-0.716 (inactive),-0.277,-0.109,-0.0043 (inactive)
CN1C=C(C(=O)OCCS(C)(=O)=O)C(C(=O)OCCS(C)(=O)=O)=CC(c2ccc(CO)cc2)=CC1c1cccs1 (stereo not given),0.248 (inactive),0.391,9.6 (active),1.64 (inactive),0.298 (inactive),0.969 (inactive),0.0225,-0.937 (inactive),-0.558 (inactive),-1.98,0.574,-0.72,0.977,-1.43,-1.1,-0.963,-0.345 (inactive),-0.627,0.0752,0.458 (inactive)
COCCOC(=O)N1C(=O)[C@@]2(c3ccccc31)[C@H](c1ccccc1OCCO)N1[C@H](c3ccccc3)[C@H](c3ccccc3)OC(=O)[C@H]1[C@@H]2C(N)=O,-0.714 (inactive),0.221,3.59 (inactive),1.18 (inactive),-0.463 (inactive),0.689 (inactive),0.231,1.88 (inactive),0.787 (inactive),0.212,-1.59,0.61,-1.85,-3.32,-4.57,-0.88,-0.27 (inactive),-1.15,-1.21,-1.78 (inactive)
C=CCC(OC(C)=O)[C@@H]1[C@@H](N(Cc2ccc(-c3cccc(C(F)(F)F)c3)o2)C(=O)c2cccc3ccccc23)c2cc(OCCCO)ccc2N1C(=O)Cc1ccc(OC)cc1 (stereo not given in full),0.386 (inactive),-0.0818,1.62 (inactive),0.753 (inactive),1.94 (inactive),0.702 (inactive),0.461,-3.21 (inactive),-1.73 (inactive),-1.49,0.546,0.612,0.598,-1.16,-1.76,2.32,0.0601 (inactive),-0.748,-0.0799,0.643 (inactive)

# Reference: PubChem BioAssay
